Assay [1] is described as follows: resazurin metabolic signal in HepG2 cells – cell-based, resazurin fluorescence, 24 h, PK04 Diversity Set, profiling panel (AID 1172). The note with it: HepG2 viability, higher = more signal. (Resazurin is reduced to fluorescent resorufin, in cell work by metabolically active cells.)
The nature of assay [2]: budding yeast growth changes without added modifier – OD600, strain BY4716, 24 h, basal condition, primary screen (AID 1173). To be noted: S. cerevisiae BY4716 growth, OD600, 24 h; higher = more signal, called active from +8 up or from −8 down.
Assay [3] is described as follows: viability profiling in MM1S myeloma cells – cell-based, resazurin fluorescence, basal, 24 h, PK04 Diversity Set, profiling panel (AID 1174).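 Further: MM1S multiple myeloma cell line.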 The note with it: higher = more signal, called active from +8 up or from −8 down.
Assay [4] concerns the target Dihydroorotate dehydrogenase (quinone), mitochondrial (Plasmodium falciparum (isolate 3D7)) (UniProt Q08210). The assay can be described thus: inhibition of P. falciparum DHODH – biochemical, C-terminal His tag, absorbance 600 nm, primary screen (AID 1175).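 Further: recombinant parasite enzyme with a five histidine tag at its C terminus.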 The note with it: PfDHODH enzyme, DCIP absorbance 600 nm; higher = more signal, called active from +8 up or from −8 down.

Assay [5] can be described thus: inhibition of PAO1 biofilm formation – strain PAO1, LB-PBS medium, absorbance 600 nm, primary screen (AID 1176). The note with it: P. aeruginosa PAO1 growth/biofilm, A600, 12 h; higher = more signal.
Assay [6] is described as follows: growth modulation of vineyard yeast isolate – strain RM11-1a, OD600, basal, 24 h, primary screen (AID 1177).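 Further: cultures grown under basal conditions with no added stressor.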 The note with it: S. cerevisiae RM11-1a growth, OD600, 24 h; higher = more signal, called active from +8 up or from −8 down.
Assay [7] is described as follows: growth of efflux-deficient E. coli DRC39 – strain DRC39, OD650, 24 h, E. coli filamentation inducers, primary screen (AID 1178).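 Further: growth measured as culture turbidity by optical density at 650 nm.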 The note with it: E. coli DRC39 acrAB, higher = more signal, called active from +8 up or from −8 down.
A short description of assay [8]: growth of efflux-deficient E. coli DRC39 – strain DRC39, OD650, 48 h, E. coli filamentation inducers, primary screen (AID 1179).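 Further: screen aims at cell division blockers that make cells filament.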 The note with it: E. coli DRC39 delta-acrAB growth, higher = more signal, called active from +8 up or from −8 down.
Assay [9] in a line: viability profiling in RPMI8226 myeloma cells – cell-based, resazurin fluorescence, basal, 24 h, PK04 Diversity Set, profiling panel (AID 1180).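 Further: RPMI8826 multiple myeloma cell line at 5000 cells per well.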 To be noted: higher = more signal.
Assay [10] addresses E3 ubiquitin-protein ligase XIAP (Homo sapiens) (UniProt P98170). As to the kind of experiment: small molecules binding XIAP protein – biophysical, small-molecule microarray, fluorescence 635 nm, primary screen (AID 1181).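 Further: score merges 667 nm emission and signal to noise over triplicate slides.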 To be noted: higher = more signal.
The test system of assay [11] is XIP peptide (Xip251-270) binding. As to the kind of experiment: XIP fragment 251-270 binding compounds – biochemical, small-molecule microarray, fluorescence 635/667 nm, 0.1 µg/mL protein, primary screen (AID 1182). To be noted: fluorescent protein binding, 635 nm, higher = more signal, called active from +8 up or from −8 down.
The subject of assay [12] is XIP peptide (Xip251-270). The assay can be described thus: compounds binding XIP fragment 251-270 – biochemical, small-molecule microarray, fluorescence 635/667 nm, 0.5 µg/mL protein, primary screen (AID 1183). The note with it: fluorescence 635 nm, higher = more signal.
Assay [13] in a line: blood-stage malaria parasite viability loss – strain 3D7, DAPI fluorescence, 100 nL, primary screen (AID 1184).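 Further: parasites grown inside human red blood cells in medium with human serum.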 The note with it: P. falciparum 3D7 growth, 3 d, higher = more signal.
Assay [14] concerns the target Homeobox protein Hox-A13 (Mus musculus) (UniProt Q62424). As to the kind of experiment: disruptors of Hoxa13 oligonucleotide interaction – biochemical, fluorescence polarization, labeled oligonucleotide, primary screen (AID 1185). The note with it: Hoxa13:DNA binding, 15 min, higher = more signal, called active from +8 up or from −8 down.
The nature of assay [15]: blockers of DNA damage checkpoint Chk1 activation – imaging, HeLa, hydroxyurea, phospho-Chk1 antibody, percent positive cells, primary screen (AID 1186). The note with it: hydroxyurea-induced phospho-Chk1 immunofluorescence imaging, higher = more signal.
Assay [16] in a line: blockers of DNA damage checkpoint Chk1 activation – imaging, HeLa, hydroxyurea, phospho-Chk1 nuclear intensity, primary screen (AID 1187). To be noted: hydroxyurea-induced phospho-Chk1 immunofluorescence imaging, higher = more signal.

Active and inactive are the calls of the source. Unless noted, how the calls were made is not given here.

Chain of Dihydroorotate dehydrogenase (quinone), mitochondrial (Plasmodium falciparum (isolate 3D7)) (Q08210 whole entry, looked up): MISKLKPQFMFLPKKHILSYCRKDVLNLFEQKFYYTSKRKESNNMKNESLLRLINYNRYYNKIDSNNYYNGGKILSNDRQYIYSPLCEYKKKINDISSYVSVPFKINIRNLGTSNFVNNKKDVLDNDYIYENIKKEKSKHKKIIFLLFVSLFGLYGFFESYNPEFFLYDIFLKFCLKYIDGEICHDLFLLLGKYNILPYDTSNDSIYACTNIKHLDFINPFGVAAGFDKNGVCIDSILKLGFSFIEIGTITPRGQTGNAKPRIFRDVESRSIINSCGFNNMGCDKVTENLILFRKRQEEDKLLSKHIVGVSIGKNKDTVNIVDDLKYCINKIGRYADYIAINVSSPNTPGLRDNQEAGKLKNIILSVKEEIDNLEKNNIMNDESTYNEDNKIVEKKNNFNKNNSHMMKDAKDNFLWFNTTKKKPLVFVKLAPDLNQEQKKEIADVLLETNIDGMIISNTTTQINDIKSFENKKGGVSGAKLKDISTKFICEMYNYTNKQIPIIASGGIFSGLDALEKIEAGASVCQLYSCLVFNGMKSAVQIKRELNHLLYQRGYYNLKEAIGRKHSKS
Chain of E3 ubiquitin-protein ligase XIAP (Homo sapiens) (P98170 whole entry, looked up, the tested form may be a part): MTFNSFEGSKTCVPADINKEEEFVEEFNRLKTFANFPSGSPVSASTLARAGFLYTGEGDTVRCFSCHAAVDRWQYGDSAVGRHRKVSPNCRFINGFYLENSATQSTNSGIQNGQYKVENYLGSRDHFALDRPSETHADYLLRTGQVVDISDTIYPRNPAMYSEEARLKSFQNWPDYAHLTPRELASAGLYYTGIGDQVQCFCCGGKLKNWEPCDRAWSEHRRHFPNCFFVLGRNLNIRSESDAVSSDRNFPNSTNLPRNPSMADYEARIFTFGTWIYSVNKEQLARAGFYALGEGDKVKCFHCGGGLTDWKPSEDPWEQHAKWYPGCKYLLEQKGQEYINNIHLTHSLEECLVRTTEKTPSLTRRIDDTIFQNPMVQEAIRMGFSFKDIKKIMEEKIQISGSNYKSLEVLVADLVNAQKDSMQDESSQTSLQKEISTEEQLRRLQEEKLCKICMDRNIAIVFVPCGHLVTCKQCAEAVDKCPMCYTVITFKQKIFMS
Chain of Homeobox protein Hox-A13 (Mus musculus) (Q62424 whole entry, looked up): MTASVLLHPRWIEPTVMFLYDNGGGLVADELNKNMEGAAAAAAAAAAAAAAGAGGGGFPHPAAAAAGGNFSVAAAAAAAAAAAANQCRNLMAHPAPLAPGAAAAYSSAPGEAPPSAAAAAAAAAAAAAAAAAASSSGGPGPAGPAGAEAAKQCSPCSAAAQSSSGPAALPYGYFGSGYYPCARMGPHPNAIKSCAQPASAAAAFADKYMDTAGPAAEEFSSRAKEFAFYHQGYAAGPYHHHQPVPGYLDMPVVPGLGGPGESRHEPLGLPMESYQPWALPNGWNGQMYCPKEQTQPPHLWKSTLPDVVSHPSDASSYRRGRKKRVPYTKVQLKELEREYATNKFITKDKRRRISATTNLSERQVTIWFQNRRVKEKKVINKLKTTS

As to `CN(C)CCCNC(=O)[C@@]1(c2ccc([N+](=O)[O-])cc2)CC(=O)N(CC23CC4CC(CC(C4)C2)C3)[C@@H]1c1ccc(CO)cc1`, the z-score in assay [1] was -6.19; in assay [2], -16.2 (active); in assay [3], -8.92 (active); in [5], 0.472 (inactive); in assay [6], -8.93 (active); in [7], 0.325 (inactive). Besides, the z-score in [8] is -2.4 (inactive); in assay [9], -6.48; in assay [13] it was -2.4; in [14], 7.52 (inactive); in assay [15], -0.451 (inactive); in assay [16], -0.75 (inactive). In addition, the composite z-score in [4] is 0.687 (inactive); in assay [10], 0.0896; in [11], 1.13 (inactive); in assay [12], 0.843.

Regarding `CCOC(=O)C[C@H]1[C@H](OC(=O)Cc2ccc3c(c2)OCO3)[C@@H](NC(=O)Cc2ccc(OC)cc2)c2cc(OCCCO)ccc2N1C(=O)c1ccccc1`, the z-score in assay [1] was -0.174; in [2] it was -0.0578 (inactive); in assay [3], -0.727 (inactive); in assay [5], -0.218 (inactive); in assay [6], 0.42 (inactive); in [7], -0.296 (inactive). For the same compound, the z-score in assay [8] was 0.386 (inactive); in [9], 0.66; in [13], -0.382; in assay [14] it was -2.51 (inactive); in assay [15] it was -0.543 (inactive); in assay [16], -0.165 (inactive). Besides, the composite z-score in assay [4] is 0.0225 (inactive); in assay [10] it was -0.406; in assay [11], 1.08 (inactive); in assay [12], -0.0883.

As to `CCOC(=O)C1=CC[C@@H](c2ccccc2C(F)(F)F)N(S(=O)(=O)c2ccc(C)cc2)C1`, the z-score was -0.217 in [1]; -3.44 (inactive) in assay [2]; -0.578 (inactive) in assay [3]; -0.184 (inactive) in [5]; -1.07 (inactive) in assay [6]; -0.346 (inactive) in assay [7]. Also, the z-score is 0.984 (inactive) in assay [8]; -0.338 in [9]; -0.386 in assay [13]; -2.64 (inactive) in assay [14]; -0.155 (inactive) in assay [15]; -0.341 (inactive) in assay [16]. Moreover, the composite z-score in assay [4] is -2.99 (inactive); in assay [10] it was -0.12; in [11], 0.561 (inactive); in assay [12] it was 0.667.

Consider `O=C1OCCC=C[C@H]2OC34C=CCN(c5ccc(Cl)cc5)C(=O)[C@H]3N(CCCCCO)C(=O)[C@@H]4C12` (stereo not given in full), for which the z-score is 1.25 in [1]; -0.508 (inactive) in assay [2]; 0.89 (inactive) in [3]; -0.525 (inactive) in [5]; -0.429 (inactive) in assay [6]; 1.68 (inactive) in assay [7]. The z-score is 1.83 (inactive) in [8]; 0.599 in assay [9]; 0.684 in [13]; -5.82 (inactive) in assay [14]; 0.578 (inactive) in assay [15]; 0.434 (inactive) in [16]. The composite z-score is -0.417 (inactive) in assay [4], 0.23 in assay [10], 0.445 (inactive) in assay [11] and -0.342 in [12].

With `O=C1c2ccccc2[C@](Cc2ccccc2I)(C(=O)NCCN2CCOCC2)[C@H](c2ccc(CO)cc2)N1Cc1ccccc1`, the z-score in assay [1] is -0.462; in assay [2], -0.915 (inactive); in assay [3] it was 0.068 (inactive); in [5], 0.186 (inactive); in [6] it was 0.233 (inactive); in assay [7], -0.256 (inactive). For the same compound, the z-score in assay [8] was -0.0438 (inactive); in [9], -0.713; in [13] it was -0.74; in assay [14], -5.76 (inactive); in assay [15], -0.0525 (inactive); in [16], -0.321 (inactive). Further, the composite z-score in assay [4] is 0.215 (inactive); in assay [10], 0.0904; in [11], 0.198 (inactive); in [12], 0.67.

Regarding `C=CCOC(=O)[C@H]1[C@@H]2C(=O)O[C@@H](c3ccccc3)[C@@H](c3ccccc3)N2[C@@H](c2ccc(OCCOC(=O)[C@H]3C[C@H]4C(=O)N[C@@H](Cc5ccccc5)C(=O)N4[C@H]3c3ccc(O)cc3)cc2)[C@]12C(=O)Nc1ccc(I)cc12`, the z-score in [1] is -0.16; in assay [2], 1.82 (inactive); in assay [3], -0.417 (inactive); in assay [5] it was 4.1 (inactive); in [6], 1.66 (inactive); in assay [7] it was -0.359 (inactive). For the same compound, the z-score is -0.293 (inactive) in [8]; 0.194 in assay [9]; -1.62 in assay [13]; 1.21 (inactive) in assay [14]; -0.688 (inactive) in assay [15]; -0.476 (inactive) in [16]. Further, the composite z-score in assay [4] is -1.16 (inactive); in assay [10] it was 0.0981; in assay [11], 0.451 (inactive); in assay [12], 0.768.

As to `C=C(COC)/C(=C/C[C@@H](OC(=O)c1ccncc1)c1ccc(OCCO)cc1)c1cnc2ccccc2c1`, the z-score in assay [1] is 0.564; in [2], -1.17 (inactive); in assay [3], 0.354 (inactive); in assay [5], -0.0221 (inactive); in assay [6] it was -0.0819 (inactive); in assay [7] it was 0.595 (inactive). The z-score in [8] is 0.436 (inactive); in assay [9], 0.621; in [13], -2.93; in [14], -5.37 (inactive); in assay [15], -0.0998 (inactive); in assay [16] it was 0.349 (inactive). Also, the composite z-score is -6.09 (inactive) in assay [4], 0.0566 in assay [10], 0.39 (inactive) in assay [11] and 0.595 in [12].

In the case of `COC(=O)C1(Cc2ccccc2)C=C2C(=C(c3ccccc3)C(=O)C2C)CN1` (stereo not given), the z-score is -1.33 in assay [1]; 0.369 (inactive) in assay [2]; -2.99 (inactive) in assay [3]; 1.04 (inactive) in assay [5]; 0.109 (inactive) in assay [6]; -1.25 (inactive) in assay [7]. Further, the z-score in [8] was -0.628 (inactive); in [9], -1.78; in [13], -0.246; in [14], -9.2 (active); in assay [15], 0.222 (inactive); in [16], 0.532 (inactive). Moreover, the composite z-score was -1.03 (inactive) in assay [4], -0.217 in assay [10], -0.401 (inactive) in [11] and 0.691 in [12].

Regarding `C=C(COC)/C(=C/C[C@@H](OC(=O)c1ccncc1)c1ccc(CO)o1)c1cnc2ccccc2c1`, the z-score is 0.7 in assay [1]; 0.705 (inactive) in [2]; 0.372 (inactive) in [3]; 0.379 (inactive) in [5]; 1.2 (inactive) in [6]; 0.16 (inactive) in [7]. In addition, the z-score in assay [8] was 0.0648 (inactive); in assay [9], 0.235; in [13] it was -0.58; in assay [14], -5.9 (inactive); in assay [15], 0.496 (inactive); in assay [16] it was 0.671 (inactive). Also, the composite z-score in assay [4] is -7.93 (inactive); in [10], 0.641; in assay [11] it was 0.86 (inactive); in assay [12] it was 0.726.

As for `O=C1NC(=O)C2C1C=CC(C(O)c1ccc(Br)cc1)N2Nc1ccccn1` (stereo not given), the z-score in assay [1] was -0.917; in [2], 0.154 (inactive); in assay [3] it was -0.817 (inactive); in assay [5], 1.45 (inactive); in assay [6], -1.44 (inactive); in assay [7], 0.421 (inactive). In addition, the z-score is 0.956 (inactive) in assay [8]; -0.913 in assay [9]; 0.284 in assay [13]; -0.555 (inactive) in assay [14]; 0.48 (inactive) in assay [15]; 0.784 (inactive) in assay [16]. In addition, the composite z-score in assay [4] is -0.347 (inactive); in assay [10], 0.367; in assay [11], 0.623 (inactive); in [12] it was 0.883.

Values taken from PubChem BioAssay.
